E coli Lon inh: inhibitors of E. coli Lon protease, primary screen, biochemical, fluorescence polarization. P0A9M0. purified E. coli Lon protease. inhibition, % at 7.94 µM. actives 0.42% (n = 360,000). AID 602123, 2011; in the data active = inhibition above about 13%, passing the limit was not always enough
LANA DNA inh: inhibitors of KSHV C-LANA binding to DNA, primary screen, biochemical, fluorescence polarization, FAM-LBS DNA, MBP-C-LANA, single point; Kaposi's sarcoma herpesvirus LANA C-terminal domain (residues 932-1162) DNA binding; inhibition, % at 9 µM; actives 0.078% (n = 340,000);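 active = highest replicate inhibition at or above 60% at 9 µM, even if other replicates fall short; inactive = all replicates below 60% inhibition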
EBV gp42 inh: Epstein-Barr virus gp42 inhibitors, primary screen, biochemical, uHTS, fluorescence polarization; Glycoprotein 42 (Epstein-Barr virus (strain AG876)), Q1HVG2; Fluorescence polarization binding assay, mP read-out; inhibition, % (tested at 21.74 µM); actives 0.42% (n = 220,000); AID 1085, 2008; in the data active = inhibition above about 50%
Target sequence (Q1HVG2 whole entry, looked up): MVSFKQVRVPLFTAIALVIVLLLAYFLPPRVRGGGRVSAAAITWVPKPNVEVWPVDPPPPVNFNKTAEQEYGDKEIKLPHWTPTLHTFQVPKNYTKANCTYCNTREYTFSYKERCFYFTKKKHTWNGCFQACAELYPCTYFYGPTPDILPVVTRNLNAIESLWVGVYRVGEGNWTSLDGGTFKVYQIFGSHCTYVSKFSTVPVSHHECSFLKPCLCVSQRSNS
Keap1 Nrf2 FP: Keap1-Nrf2 protein-protein interaction inhibitors, primary screen, biochemical, fluorescence polarization, single point. inhibition, % at 9.4 µM. AID 504523, 2011. Keap1 Kelch-Nrf2 peptide fluorescence polarization, 1536-well. actives 0.15% (n = 340,000); in the data active = inhibition above about 12%;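 note: human Keap1 Kelch domain with fluorescein labeled Nrf2 9mer peptide probe; higher means more block of Keap1 binding to Nrf2 peptide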
GLD-1 RNA inh: GLD-1/TGE RNA complex disruptors, primary screen, biochemical, fluorescence polarization. AID 2280, 2010. actives 0.44% (n = 320,000). inhibition, % at 5.96 µM. purified GLD-1 + fluorescein TGE RNA;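 active = percent inhibition above a per-plate cutoff, the plate mean of test compounds plus 3 SD, cut at about 30% in these data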
Target sequence (Q17339 whole entry, looked up): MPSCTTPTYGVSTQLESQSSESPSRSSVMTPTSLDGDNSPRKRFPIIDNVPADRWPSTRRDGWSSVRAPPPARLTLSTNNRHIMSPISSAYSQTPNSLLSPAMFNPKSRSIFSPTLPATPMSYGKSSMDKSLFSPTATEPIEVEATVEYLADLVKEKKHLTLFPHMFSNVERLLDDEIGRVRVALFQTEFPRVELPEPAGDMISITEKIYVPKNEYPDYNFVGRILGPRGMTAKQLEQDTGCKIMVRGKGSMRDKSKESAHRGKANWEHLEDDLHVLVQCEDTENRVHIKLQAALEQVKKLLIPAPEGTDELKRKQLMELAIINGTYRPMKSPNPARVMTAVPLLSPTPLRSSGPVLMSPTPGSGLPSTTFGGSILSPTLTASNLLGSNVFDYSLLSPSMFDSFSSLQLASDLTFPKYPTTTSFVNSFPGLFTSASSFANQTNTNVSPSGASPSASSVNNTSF
LANA-H2A inh: blockers of LANA interaction with H2A/H2B – biochemical, FP readout, HTS, primary screen | actives 0.6% (n = 320,000) | Protein LANA1 (Human herpesvirus 8 type P (isolate GK18)), Q9QR71 | cell-free LANA-H2A/H2B peptide, fluorescence polarization | inhibition, % (test concentration not listed) | AID 2629, 2010; in the data active = inhibition mostly above about 10%, no sharp cut-off; inactive = mostly below about 6.7%
Hits are given with their value; ! = not confirmed by another sample. Compounds with a hit are over-represented: about 1.5% of the library has one in this group of screens.

How did CCC(=O)c1ccc(OCc2ccc(C(=O)OC)cc2)cc1 do in these assays?
E coli Lon inh: inactive; LANA DNA inh: inactive; EBV gp42 inh: inactive; Keap1 Nrf2 FP: inactive; GLD-1 RNA inh: inactive; LANA-H2A inh: 14

What do the screens show for `CN1CC=C2C(C#N)=C(N)C(C#N)(C#N)C(c3cccc(Cl)c3Cl)C2C1` (stereo unspecified)?
E coli Lon inh: inactive; LANA DNA inh: inactive; EBV gp42 inh: 86; Keap1 Nrf2 FP: inactive; GLD-1 RNA inh: 68; LANA-H2A inh: inactive

What do the screens show for `CCCN(CC(=O)Nc1ccccc1C)C(=O)Cc1c(C)nc2ccccc2c1C`?
E coli Lon inh: inactive; LANA DNA inh: inactive; Keap1 Nrf2 FP: inactive; GLD-1 RNA inh: inactive; LANA-H2A inh: 140

Results for CC(C)(C)C1CC=C2C(C#N)=C(N)C(C#N)(C#N)C(c3cccs3)C2C1 (stereo unspecified) ?
GLD-1 RNA inh: 61.9; LANA-H2A inh: inactive

Results for CCOC(=O)/C(N=Nc1sc(C(=O)OC)c(C)c1C(=O)OCC)=C(\O)CCl ?
E coli Lon inh: inactive; LANA DNA inh: inactive; EBV gp42 inh: inactive; Keap1 Nrf2 FP: inactive; GLD-1 RNA inh: inactive; LANA-H2A inh: inactive

How did CCc1nc(SCC(=O)Nc2ccc(F)cc2)c2c(=O)n(C)c(=O)n(C)c2n1 do in these assays?
E coli Lon inh: inactive; LANA DNA inh: inactive; Keap1 Nrf2 FP: inactive; GLD-1 RNA inh: inactive; LANA-H2A inh: inactive

Results for C=CCN1C=C2C(=O)C(C)(OC(=O)CC)C(=O)C=C2C=C1CCCC (stereo unspecified) ?
E coli Lon inh: inactive; LANA DNA inh: inactive; EBV gp42 inh: inactive; Keap1 Nrf2 FP: inactive; GLD-1 RNA inh: 42; LANA-H2A inh: inactive

What do the screens show for `COC(=O)CCCC1=CC2=CC(=O)C(C)(O)C(=O)C2=CO1` (stereo unspecified)?
GLD-1 RNA inh: inactive; LANA-H2A inh: inactive

What do the screens show for `O=C(NCCCCc1ccccc1)C1CCCC1`?
E coli Lon inh: inactive; LANA DNA inh: 101.0; Keap1 Nrf2 FP: inactive; GLD-1 RNA inh: inactive; LANA-H2A inh: inactive

What do the screens show for `CC1=NN(c2ccccc2)C(=O)/C1=C\c1ccc(Oc2ccc([N+](=O)[O-])cc2[N+](=O)[O-])cc1`?
E coli Lon inh: inactive; LANA DNA inh: inactive; EBV gp42 inh: inactive; Keap1 Nrf2 FP: inactive; GLD-1 RNA inh: inactive; LANA-H2A inh: 22

Results for Cc1ccc(C(=O)OCC(=O)Nc2cc(C(C)(C)C)no2)c(C)c1 ?
E coli Lon inh: inactive; LANA DNA inh: inactive; Keap1 Nrf2 FP: inactive; GLD-1 RNA inh: inactive; LANA-H2A inh: 12

What do the screens show for `CC(C)c1csc(CN2CCC(N3CCC(C(=O)NCC4CCCO4)CC3)CC2)n1` (stereo unspecified)?
E coli Lon inh: inactive; LANA DNA inh: inactive; EBV gp42 inh: inactive; Keap1 Nrf2 FP: inactive; GLD-1 RNA inh: inactive; LANA-H2A inh: inactive

How did CC(C)C(c1nnnn1C1CCCCC1)N1CCOCC1 (stereo unspecified) do in these assays?
E coli Lon inh: inactive; LANA DNA inh: inactive; EBV gp42 inh: inactive; Keap1 Nrf2 FP: inactive; GLD-1 RNA inh: inactive; LANA-H2A inh: 19

Results for COc1cc(C=NCC2OCCc3ccccc32)cc(OC)c1 (stereo unspecified) ?
E coli Lon inh: inactive; LANA DNA inh: inactive; EBV gp42 inh: inactive; Keap1 Nrf2 FP: inactive; GLD-1 RNA inh: inactive; LANA-H2A inh: 18

Results for CC(C)(C)n1nnnc1C(c1ccccc1)N1CCN(c2c(Cl)cncc2Cl)CC1 (stereo unspecified) ?
E coli Lon inh: inactive

What do the screens show for `COc1ccc(OC)c2cc3ccccc3cc12`?
E coli Lon inh: inactive; LANA DNA inh: inactive; Keap1 Nrf2 FP: 25

How did C[C@H]1CN([C@@H](C)CO)C(=O)CCCn2nncc2CO[C@H]1CN(C)S(C)(=O)=O do in these assays?
E coli Lon inh: inactive

How did CCC(=O)OC1(C)C(=O)C=C2C=C(CCCCNC(=O)OC(C)(C)C)OC=C2C1=O (stereo unspecified) do in these assays?
GLD-1 RNA inh: 50; LANA-H2A inh: inactive

Results for CCOc1ccc(C(=O)Nc2ccc(N3CCN(C(C)=O)CC3)cc2)cc1[N+](=O)[O-] ?
E coli Lon inh: inactive; LANA DNA inh: inactive; EBV gp42 inh: inactive; Keap1 Nrf2 FP: inactive; GLD-1 RNA inh: inactive; LANA-H2A inh: 18

What do the screens show for `C[C@@H]1COC(=O)[C@H](NC(=O)OCC2c3ccccc3-c3ccccc32)C/C=C\C[C@@H](CC(=O)N[C@H](CO)Cc2ccccc2)C(=O)N1`?
E coli Lon inh: inactive; LANA DNA inh: inactive; Keap1 Nrf2 FP: inactive; GLD-1 RNA inh: inactive; LANA-H2A inh: inactive

Results for COc1ccc(-c2nc3c(=O)n(C)c(=O)[nH]c3n2CCc2ccccc2)cc1 ?
E coli Lon inh: inactive; LANA DNA inh: inactive; EBV gp42 inh: inactive; Keap1 Nrf2 FP: inactive; GLD-1 RNA inh: inactive; LANA-H2A inh: 20!

Results for O=C(COc1ccc(Cl)cc1)NNC(=O)c1ccncc1 ?
E coli Lon inh: inactive; LANA DNA inh: inactive; Keap1 Nrf2 FP: inactive; GLD-1 RNA inh: inactive; LANA-H2A inh: 39

How did Cc1cc(=O)oc2cc(OC(C)C(=O)NCC3CCCO3)ccc12 (stereo unspecified) do in these assays?
E coli Lon inh: inactive; LANA DNA inh: inactive; EBV gp42 inh: inactive; Keap1 Nrf2 FP: inactive; GLD-1 RNA inh: inactive; LANA-H2A inh: 21

Results for CCCCOc1ccc2c(c1)/C(=C(\C(Cl)=C(Cl)Cl)[N+](=O)[O-])N2 ?
E coli Lon inh: inactive; LANA DNA inh: inactive; EBV gp42 inh: 56; Keap1 Nrf2 FP: inactive; GLD-1 RNA inh: 63; LANA-H2A inh: inactive

Results for CCOC(=O)[C@]12CCCC=C1N(Cc1cccc3ccccc13)C(=O)[C@H](CC(=O)N1CCCC1)C2 ?
E coli Lon inh: inactive

How did COc1ccc(C(=O)N/N=C(\C)c2ccc3c(c2)C2C=CCC2C(c2ccccc2)N3)cc1 (stereo unspecified) do in these assays?
E coli Lon inh: inactive; LANA DNA inh: inactive; EBV gp42 inh: inactive; Keap1 Nrf2 FP: inactive; GLD-1 RNA inh: inactive; LANA-H2A inh: inactive

What do the screens show for `CCCCN(C(=O)COC(=O)c1nc2nc(C)cc(C)n2n1)C1CCS(=O)(=O)C1` (stereo unspecified)?
E coli Lon inh: inactive; LANA DNA inh: inactive; Keap1 Nrf2 FP: inactive; GLD-1 RNA inh: inactive

How did COc1cccc(C(NC(C)=O)c2nc(-c3cccc(C(C)C)c3)cs2)c1 (stereo unspecified) do in these assays?
E coli Lon inh: inactive

What do the screens show for `Cc1cccc(Cn2c(Sc3nc(C)cs3)nc3c2c(=O)[nH]c(=O)n3C)c1`?
E coli Lon inh: inactive; LANA DNA inh: inactive; EBV gp42 inh: inactive; Keap1 Nrf2 FP: inactive; GLD-1 RNA inh: inactive; LANA-H2A inh: inactive

Results for CCOc1ccc(OCCNC(=O)c2ccc3c(c2)nnn3CC)cc1 ?
E coli Lon inh: inactive; LANA DNA inh: inactive; Keap1 Nrf2 FP: inactive; GLD-1 RNA inh: inactive; LANA-H2A inh: inactive

Results for COc1cc(NC(=O)C2CCCN(c3ncccn3)C2)cc(OC)c1 (stereo unspecified) ?
E coli Lon inh: inactive; LANA DNA inh: inactive; EBV gp42 inh: inactive; Keap1 Nrf2 FP: inactive; GLD-1 RNA inh: inactive; LANA-H2A inh: inactive

Assay outcomes as filed in PubChem BioAssay.
